Measurements reported in PubChem BioAssay AID1159580 (chemical genetic matrix, 2015).
Several values for one entry are separate records, joined by “and”; a condition that tells them apart may be missing. Equal values may be shown once. Screen size: about 5,500 compounds; about 2,000 (36%) were called active. Inconclusive results (about 18%) are left out. Rule as the data show it: active = normalized growth mostly below about 0.91 (no sharp cut-off); inconclusive = no clear call, values can overlap the other calls; inactive = mostly above about 0.92. This is one part of the list.

Assay: chemical genetic growth profiling, strain panel (AID 1159580);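 also: tested at 20 µM; growth read once vehicle control cultures reached saturation at 30 °C; 1 = growth at the plate median or of vehicle wells; lower values mean less growth of the strain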
Conditions: S. cerevisiae deletion strains, growth OD

Measured: normalized growth

CC(=O)O[C@@H]1CC2C(C)(C)C(=O)C=C[C@]2(C)C2CC[C@@]3(C)[C@H](c4ccoc4)OC(=O)[C@H]4O[C@]43[C@@]21C (stereo partly drawn)
inactive: locus YAL021C, strain ccr4, active compounds read low 1.03 | locus YAL026C, strain drs2, active compounds read low 0.99 | locus YAL030W, strain snc1, active compounds read low 0.997 | locus YBL061C, strain skt5, active compounds read low 1.01 | locus YBR009C, strain hhf1, active compounds read low 0.981 | locus YBR021W, strain FUR4, active compounds read low 0.983 | locus YBR023C, strain chs3, active compounds read low 1.01 | locus YBR171W, strain sec66, active compounds read low 0.982 | locus YBR229C, strain ROT2, active compounds read low 0.997 | locus YBR231C, strain swc5, active compounds read low 1 | locus YBR279W, strain paf1, active compounds read low 1.01 | locus YCL011C, strain gbp2, active compounds read low 0.994 | locus YCL016C, strain dcc1, active compounds read low 1.02 | locus YCL029C, strain bik1, active compounds read low 0.999 | locus YCL061C, strain MRC1, active compounds read low 0.972 | locus YCL069W, strain vba3, active compounds read low 0.968 | locus YCR088W, strain abp1, active compounds read low 0.98 | locus YDL005C, strain med2, active compounds read low 0.981 | locus YDL035C, strain GPR1, active compounds read low 1 | locus YDL040C, strain nat1, active compounds read low 0.998 | locus YDL074C, strain BRE1, active compounds read low 0.988 | locus YDL101C, strain DUN1, active compounds read low 1.01 | locus YDL134C, strain PPH21, active compounds read low 0.997 | locus YDL185W, strain tfp1, active compounds read low 1.01 | locus YDL192W, strain arf1, active compounds read low 0.991 | locus YDR001C, strain nth1, active compounds read low 0.972 | locus YDR069C, strain doa4, active compounds read low 1 | locus YDR101C, strain arx1, active compounds read low 0.984 | locus YDR137W, strain rgp1, active compounds read low 0.95 | locus YDR159W, strain sac3, active compounds read low 0.949 | locus YDR162C, strain NBP2, active compounds read low 0.996 | locus YDR195W, strain ref2 1.02 | locus YDR297W, strain sur2, active compounds read low 1.01 | locus YDR318W, strain mcm21, active compounds read low 0.994 | locus YDR334W, strain swr1, active compounds read low 1.02 | locus YDR335W, strain msn5, active compounds read low 1.02 | locus YDR388W, active compounds read low 0.994 | locus YDR392W, strain spt3, active compounds read low 0.831 | locus YDR502C, strain sam2, active compounds read low 0.981 | locus YEL003W, strain gim4, active compounds read low 0.95 | locus YEL037C, strain rad23, active compounds read low 0.973 | locus YEL061C, strain CIN8 (second series), active compounds read low 0.973 | locus YEL061C, strain CIN8, active compounds read low 0.996 | locus YER015W, strain faa2, active compounds read low 1.01 | locus YER016W, strain bim1, active compounds read low 1 | locus YER110C, active compounds read low 0.997 | locus YER111C, strain swi4, active compounds read low 0.985 | locus YER155C, strain BEM2 (second series), active compounds read low 1 | locus YER155C, strain BEM2, active compounds read low 1 | locus YER167W, strain BCK2, active compounds read low 1.01 | locus YFR010W, strain ubp6, active compounds read low 0.966 | locus YGL078C, strain dbp3, active compounds read low 0.994 | locus YGL086W, strain mad1, active compounds read low 1.01 | locus YGL167C, strain pmr1, active compounds read low 1 | locus YGL173C, strain kem1, active compounds read low 0.976 | locus YGL227W, strain vid30, active compounds read low 0.961 | locus YGL240W, strain doc1, active compounds read low 1.01 | locus YGL248W, strain PDE1, active compounds read low 1 | locus YGL253W, strain hxk2, active compounds read low 1.02 | locus YGR078C, strain PAC10, active compounds read low 1.01 | locus YGR135W, strain pre9, active compounds read low 0.998 | locus YGR252W, strain gcn5, active compounds read low 0.993 | locus YHR013C, strain ard1, active compounds read low 0.987 | locus YHR027C, strain rpn1, active compounds read low 1.01 | locus YHR030C, strain SLT2, active compounds read low 1.01 | locus YHR079C, strain IRE1 (second series), active compounds read low 0.988 | locus YHR079C, strain IRE1, active compounds read low 0.994 | locus YHR094C, strain hxt1, active compounds read low 0.993 | locus YHR129C, strain ARP1, active compounds read low 1 | locus YHR142W, strain chs7, active compounds read low 0.987 | locus YHR200W, strain rpn10, active compounds read low 0.997 | locus YIL066C, strain RNR3, active compounds read low 1 | locus YIL073C, strain SPO22, active compounds read low 0.969 | locus YIL125W, strain kgd1, active compounds read low 0.994 | locus YIR030C, strain dcg1, active compounds read low 0.989 | locus YJL092W, strain hpr5, active compounds read low 0.992 | locus YJL095W, strain BCK1 (second series), active compounds read low 1.02 | locus YJL095W, strain BCK1, active compounds read low 0.983 and 0.999 | locus YJL115W, strain asf1, active compounds read low 0.987 | locus YJL129C, strain trk1, active compounds read low 0.928 | locus YJL134W, strain LCB3, active compounds read low 1.01 | locus YJL154C, strain vps35, active compounds read low 0.971 | locus YJL164C, strain tpk1, active compounds read low 0.995 | locus YJL166W, strain qcr8, active compounds read low 1 | locus YJL168C, strain set2, active compounds read low 0.987 | locus YJL187C, strain SWE1 (second series), active compounds read low 1.01 | locus YJL187C, strain SWE1, active compounds read low 1.01 | locus YJR043C, strain POL32, active compounds read low 1.01
